Bioassay records as filed in PubChem BioAssay.
MARV entry inh – Marburg virus entry inhibition; Marburg virus pseudotyped entry inhibition, cell reporter; Potency, µM (series often up to 37.8 µM), usual class: inhibitors; 300,000 tested, 1.8% active; calls by dose curve; tested in HEK293 cells
HCMV antiviral – inhibitors of human cytomegalovirus. HFF cells, HCMV-luciferase reporter, 72 h; active compounds read low. activity change, negative = inhibition, % at 57.5 µM. 410,000 tested, 4.5% active. AID 1259415; in the data active means activity change below about -60%; inconclusive means no clear call, values can overlap the other calls; inactive means above about -39%
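Screen run at 2 compound doses on HFFs infected with reporter HCMV, MOI 1 PFU/cell. Luciferase activity from cell lysates at 72 h post infection gave inhibition relative to buffer-only and Salinomycin wells.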
LASV entry inh – blocks Lassa virus binding to or entry into cells | 300,000 tested, 1.2% active | Potency, µM (doses to about 37.9 µM), usual class: inhibitors | Lassa virus pseudotype entry inhibition, cell reporter; calls by dose curve; tested in HEK293 cells; further: nearly all actives have a fitted effect of over 50% in size
HCV inh – inhibitors of hepatitis C virus infection; Potency, µM (doses to about 41.8 µM), hits mostly inhibitors; Huh7.5.1 HCVcc-Cre infection, luciferase reporter, 44 h; 340,000 tested, 3.4% active; active means well fitted inhibition curve with a large enough effect; inconclusive means small, poorly fitted or top-dose-only effect, or another doubt; inactive means no such curve, though single readings can be large or run the other way
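Cells (1,000/well) were plated 4 h before compound, then infected with HCVcc-Cre virus (~0.5 moi). After 44 h further culture, infection was read as luciferase luminescence following a 15 min substrate incubation at room temperature.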
FMDV inh – foot and mouth disease virus antiviral activity | FMDV antiviral cell-based qHTS | Potency, µM (highest dose often 57.9 µM), usual class: inhibitors | 410,000 tested, 1.2% active; calls by dose curve; tested in HEK293T cells; further: read-out not given here; nearly all actives have a fitted effect of over 45% in size
Of the large screens only hits and unclear results are named; the others gave an inactive call. Only some compounds are listed: those with a hit (about 7.9% of all), similar ones and a draw of the others.

Cc1ccsc1/C=N/Nc1ccc(C(=O)O)cc1	FMDV inh 8.9µM (no result: MARV entry inh, LASV entry inh)
Cc1oc(-c2ccccc2NC(=O)C2CCC2)nc1CNC(=O)c1c(F)ccc(F)c1F	none (no result: MARV entry inh, HCMV antiviral, LASV entry inh, HCV inh)
COc1ccc(Nc2nc(-c3ccncc3)nc3ccccc23)cc1	MARV entry inh 2.82µM, HCV inh 6.31µM
COc1ccc(-c2nc3ccc([N+](=O)[O-])cc3o2)cc1	MARV entry inh inconclusive, HCMV antiviral -91.9
CC(=O)Nc1ccc(NC(=O)CSc2nnc(-c3ccc4c(c3)OCO4)o2)cc1	none (no result: MARV entry inh, LASV entry inh)
CC1CN(CC(=O)N2CCN(Cc3nccn3C)CC2)Cc2cc(Cl)ccc2O1 (stereo not drawn)	none (no result: MARV entry inh, HCMV antiviral, LASV entry inh, HCV inh)
COc1ccc(OC)c([C@@H]2C(C#N)=C(N)Oc3cc(C)[nH]c(=O)c32)c1	none (no result: HCMV antiviral, LASV entry inh, HCV inh, FMDV inh)
C=N[C@@H](C(=O)N[C@@H]1C(=O)N2[C@@H]1SC(C)(C)[C@@H]2C(=O)O)c1ccccc1	none (no result: MARV entry inh, HCMV antiviral, LASV entry inh, HCV inh)
CC(C)(C)c1ccc(C(=O)Nc2sc3c(c2C(=O)O)CCC3)cc1	MARV entry inh 3.2µM, HCMV antiviral -76, LASV entry inh inconclusive
COc1ccc(CN(CCC(c2ccccc2)c2ccco2)C(=O)c2ccco2)cc1 (stereo not drawn)	MARV entry inh 10µM, LASV entry inh inconclusive
O=C(NCCC1=CCCCC1)c1coc(=O)c(Br)c1	HCMV antiviral -103, HCV inh inconclusive
CC(=O)Nc1ccc(S(=O)(=O)Nc2cccc(-c3ccc(N4CCCCCC4)nn3)c2)cc1	none (no result: MARV entry inh, HCV inh)
O=S(=O)(c1ccc2c(c1)C(=NO)c1cc(S(=O)(=O)N3CCCCC3)ccc1-2)N1CCCCC1	MARV entry inh inconclusive, HCMV antiviral -102, LASV entry inh 6.3µM, HCV inh 5µM, FMDV inh inconclusive
O=C1c2cccc3c(N4CCCCC4)ccc(c23)C(=O)N1CCO	MARV entry inh inconclusive, LASV entry inh inconclusive, HCV inh inconclusive
CCOC(=O)c1c(NC(=O)C(C)OC(=O)C2=COCCO2)sc2c1CCCC2 (stereo not drawn)	HCV inh 13µM (no result: MARV entry inh, HCMV antiviral, LASV entry inh)
COc1ccc(C(C)N(C)Cc2nc(N3CCN(C(=O)c4ccco4)CC3)c3ccccc3n2)cc1 (stereo not drawn)	none (no result: MARV entry inh, HCMV antiviral, LASV entry inh, HCV inh)
CC(C)N(C)NC(=S)Nc1ccccc1	none
O=C(c1cc(COc2cccc(C(F)(F)F)c2)on1)N1CCC(Oc2cccnc2)CC1	HCV inh 11µM (no result: MARV entry inh, LASV entry inh)
O=C(CN1CCC(Cc2ccccc2)CC1)NCCc1ccc(F)cc1	LASV entry inh inconclusive
CCN(C(=O)c1ccco1)c1nc(CC(=O)Nc2ccc(Cl)cc2)cs1	HCV inh inconclusive
Cc1ccc(C(=O)Nc2ncc([N+](=O)[O-])s2)cc1	HCMV antiviral -69.9, HCV inh inconclusive, FMDV inh 8.91µM (no result: MARV entry inh, LASV entry inh)
Cc1ccc[n+](C(C)C(=O)c2ccc(-c3ccccc3)cc2)c1 (stereo not drawn)	MARV entry inh inconclusive, HCMV antiviral -98, LASV entry inh inconclusive
COc1ccc(CNc2ncncc2-c2ccccc2C(F)(F)F)c(OC)c1	none (no result: MARV entry inh, HCMV antiviral, LASV entry inh, HCV inh)
COc1ccc(C2=Nc3ccccc3NC(=O)C2N(Cc2ccc(F)cc2)C(=O)c2ccco2)cc1 (stereo not drawn)	none (no result: MARV entry inh, LASV entry inh, HCV inh)
Cc1cccc(Nc2nc(-c3ccccn3)cs2)n1	MARV entry inh inconclusive, LASV entry inh inconclusive, HCV inh 7.1µM
CC(=O)OC[C@H]1O[C@H](CCO/N=C(\C)CCC(=O)OC[C@H]2O[C@H](C#Cc3ccccc3)C=C[C@@H]2Oc2ccc(C)cc2)C=C[C@@H]1OC(C)=O	none (no result: HCMV antiviral, LASV entry inh, HCV inh, FMDV inh)
CCOc1ncccc1C(=O)NCC(c1ccco1)N1CCCCC1 (stereo not drawn)	MARV entry inh inconclusive
COC(=O)[C@]1(C)N[C@H](CN(C)C(=O)Nc2ccc(C)cc2)[C@@H]2C(=O)N(Cc3ccccc3)C(=O)[C@@H]21	HCV inh 2.8µM (no result: MARV entry inh, LASV entry inh)
CCc1ccc(NC(=O)c2cnn(-c3ccccc3)c2-n2cccc2)cc1	MARV entry inh inconclusive (no result: HCV inh)
COc1cc2sc3ccc(C#CC4(O)CCCCC4)cc3c(=O)c2cc1OC	HCV inh inconclusive (no result: MARV entry inh, LASV entry inh)
CCC1CN(CC(=O)NC(C)c2c(C)nn(C)c2C)Cc2cc(OC)ccc2O1 (stereo not drawn)	none (no result: MARV entry inh, HCMV antiviral, LASV entry inh, HCV inh)
Cc1cc(C)c(S(=O)(=O)NCc2ccc3c(c2)OCO3)cc1C	none (no result: MARV entry inh, LASV entry inh)
Cc1cc(C(=O)Cn2ncc(Cl)c(Cl)c2=O)c(C)n1CC(F)(F)F	MARV entry inh inconclusive, HCMV antiviral -100, LASV entry inh inconclusive, HCV inh inconclusive, FMDV inh inconclusive
Cc1ccc(CSCC(=O)NCCc2ccccc2)cc1	HCMV antiviral -100, LASV entry inh inconclusive
Cc1cc(C)n(-c2nc(N(c3ccccc3)c3ccccc3)nc(-n3nc(C)cc3C)n2)n1	MARV entry inh inconclusive, LASV entry inh inconclusive, HCV inh 10µM, FMDV inh inconclusive (no result: HCMV antiviral)
CCCC[C@]12Cc3cc(C#N)ccc3[C@H](O1)c1c(cc(C)n(Cc3ccccc3)c1=O)O2	none (no result: HCMV antiviral, LASV entry inh, HCV inh, FMDV inh)
CC(C)(C)C(C(=O)n1cccc1C#N)c1ccccc1 (stereo not drawn)	none (no result: MARV entry inh, LASV entry inh)
Cc1ccc(NC(=O)Cn2c(O)c(N=NC(=O)c3cc4ccccc4cc3O)c3ccccc32)cc1	MARV entry inh inconclusive, HCMV antiviral -101.3, LASV entry inh inconclusive, HCV inh inconclusive
C[C@@H](C(=O)OCC(=O)NCCc1ccc(S(N)(=O)=O)cc1)N1C(=O)C2CCCCC2C1=O (stereo partly drawn)	HCMV antiviral -79.9 (no result: MARV entry inh, LASV entry inh)
CCc1nnc(N2CCN(c3ncnc4c3oc3ccccc34)CC2)s1	HCMV antiviral inconclusive, FMDV inh 22µM
COc1ccccc1/C=N/NC(=O)c1ccc(NC(=O)c2ccccc2Br)cc1	HCMV antiviral -65.9, HCV inh inconclusive
Nc1ccn(C2OC(CCl)C(O)C2O)c(=O)n1 (stereo not drawn)	HCMV antiviral -61 (no result: MARV entry inh, LASV entry inh, HCV inh)
COc1cc(OC)cc(C(=O)Oc2ccc(/C=N/Nc3nc4ccccc4s3)cc2OC)c1	MARV entry inh inconclusive, LASV entry inh inconclusive, HCV inh inconclusive
CCCNC(=O)N1[C@@H]2CN(C(=O)Nc3ccccc3)c3ccccc3[C@@H]2[C@@H]1CO	none (no result: MARV entry inh, LASV entry inh, HCV inh, FMDV inh)
COc1ccc(OC)c(CNC(=O)Cn2ncc3c([nH]c4ccc(C)cc43)c2=O)c1	none (no result: MARV entry inh, HCV inh)
COC(=O)[C@]1(C)N[C@H](CN(C)C(C)=O)[C@@H]2C(=O)N(C)C(=O)[C@@H]21	none (no result: MARV entry inh, LASV entry inh)
Cc1cc(C)nc(S[C@@H]2C[C@@H](C(=O)N3CCCN(C)CC3)N(Cc3cc(F)ccc3F)C2)n1	none (no result: MARV entry inh, HCMV antiviral, LASV entry inh, HCV inh)
COc1ccc(N2CCC(CNC(=O)Nc3ccc(C)c(C)c3)C2)cc1 (stereo not drawn)	none
Cc1ccc2c(c1)c1c3n2CCN(C(=O)CCl)C3CCC1 (stereo not drawn)	MARV entry inh inconclusive, LASV entry inh inconclusive, HCV inh 22.4µM, FMDV inh inconclusive
CN1CCN(c2ccc(S(C)(=O)=O)cc2[N+](=O)[O-])CC1	MARV entry inh inconclusive
COc1ccc(NS(=O)(=O)c2ccc3ccccc3c2)c2ncccc12	MARV entry inh inconclusive, HCMV antiviral -92, LASV entry inh inconclusive, HCV inh inconclusive
CCN1CCN(C(=O)c2cc3c(s2)-c2ccccc2S(=O)(=O)C3)CC1	none (no result: MARV entry inh, LASV entry inh)
O=C(c1cc(COc2c(F)cccc2F)on1)N1CCC(c2ccncc2)CC1	MARV entry inh inconclusive, HCMV antiviral -84, HCV inh 5µM
CC1=NC(=O)C(C#N)C=C1c1ccncc1 (stereo not drawn)	none (no result: HCMV antiviral, LASV entry inh, HCV inh, FMDV inh)
O=C(/C=C/c1cccc(F)c1)Nc1ccc(S(=O)(=O)N2CCOCC2)cc1	MARV entry inh inconclusive, HCMV antiviral inconclusive, FMDV inh inconclusive
